Screening results (PubChem BioAssay)
CTSL1 counter: Fasciola hepatica cathepsin L1 inhibitors, primary screen, counter-screen for PFM18AAP inhibitor project, biochemical, QFRET, fluorogenic peptide substrate; recombinant F. hepatica cathepsin L1, Z-Leu-Arg-MCA fluorescence; inhibition, % at 5.96 µM; 300,000 tested, 0.49% active;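 active means inhibition above the mean of all tested compounds plus 3 SD, set per screening campaign, cut at about 17% in these data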;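 further: 0% = plate median of test compound wells and 100% = 1 µM Z-Phe-Ala-diazomethylketone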
HNF4A DNA FP: change in binding of human HNF4A to DNA, primary screen, biochemical, fluorescence polarization, FITC-DNA. 360,000 tested, 0.3% active. AID 1224865, 2016. 1 h. activity change, % at 10 µM. Hepatocyte nuclear factor 4-alpha (Homo sapiens), P41235; in the data active means activity change above about 30%, passing the limit was not always enough
Target sequence (P41235 whole entry, looked up): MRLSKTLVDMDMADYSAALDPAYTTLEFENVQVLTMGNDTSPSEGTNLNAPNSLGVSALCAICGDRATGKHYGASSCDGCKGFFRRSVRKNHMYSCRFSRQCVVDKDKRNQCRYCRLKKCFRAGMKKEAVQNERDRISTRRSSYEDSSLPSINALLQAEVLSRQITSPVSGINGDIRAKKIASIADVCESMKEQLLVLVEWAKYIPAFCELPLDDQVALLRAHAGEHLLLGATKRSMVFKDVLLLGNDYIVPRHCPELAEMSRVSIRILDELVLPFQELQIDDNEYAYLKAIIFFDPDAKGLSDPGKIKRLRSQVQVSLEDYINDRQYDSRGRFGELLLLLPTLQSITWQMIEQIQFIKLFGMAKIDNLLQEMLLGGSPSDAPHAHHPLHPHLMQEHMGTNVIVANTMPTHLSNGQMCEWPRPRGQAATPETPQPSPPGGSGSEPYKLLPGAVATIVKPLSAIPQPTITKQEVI
TPT1 inh: Candida albicans TPT1 enzyme inhibitors, primary screen, biochemical, fluorescence polarization; inhibition, % at 5 µM; recombinant caTPT1, FP RNA substrate dephosphorylation; AID 1962, 2009; 300,000 tested, 0.81% active;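 active means inhibition above the mean of all tested compounds plus 3 SD, set per screening campaign, cut at about 24% in these data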;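 further: plate controls were DMSO alone for no effect and ferristatin control at 100 nM for full effect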
PHOSPHO1 inh: PubChem AID 1565; Phosphoethanolamine/phosphocholine phosphatase (Homo sapiens), Q8TCT1; recombinant PHOSPHO1, absorbance phosphatase assay; inhibition, % at 13.3 µM; 290,000 tested, 1.1% active; in the data active means inhibition above about 60%
CendR NRP1 mod: modulators of CendR peptide binding to NRP-1, primary screen, biochemical, fluorescence polarization, uHTS. 360,000 tested, 0.85% active. Neuropilin-1 (Homo sapiens), O14786. FAM-RPARPAR peptide binding to NRP-1. AID 602438, 2012. inhibition, % at 25 µM;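 active means inhibition or corrected inhibition above about 18%, plus a signal ratio from 0.5 to 1.5, limit read from the data, passing the limit was not always enough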
Rpn11 inh: Rpn11 (PSMD14) deubiquitinase inhibitors, primary screen, biochemical, fluorescence polarization, uHTS; AID 588493, 2011; inhibition, % at 20 µM; 26S proteasome non-ATPase regulatory subunit 14 (Homo sapiens), O00487; human 26S proteasome, Ub4-pepOG fluorescence polarization; 20S core pre-blocked with epoxomicin; 360,000 tested, 0.59% active;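 active means inhibition at 20 µM, scaled to each plate's controls, above about 33%, limit read from the data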
Numbers without * were called inactive; . = no result shown. A selection: hits, their analogues and other compounds. The true share with any hit is near 3.3%.

SMILES	CTSL1 counter	HNF4A DNA FP	TPT1 inh	PHOSPHO1 inh	CendR NRP1 mod	Rpn11 inh
C=CCc1cc(Cl)ccc1OCCOCCNC(C)(C)C	-4	-2	-2	63*	0	-4
COC(=O)c1ccc(NC(=O)Nc2ccc(F)cc2)cc1	1	-2	-11	-8	26*	3
CCc1ccc(S(=O)(=O)/N=C2/C=C(Sc3ncn[nH]3)C(=O)c3ccccc32)cc1	100*	-3	1	41	10	16
O=C(CN1CCN(S(=O)(=O)c2ccc(Cl)cc2)CC1)NC1CCCC1	-1	2	-1	35	4	-3
COc1cc(OC)c(C(=O)OCC(=O)Nc2cc(C)on2)cc1OC	3	-2	2	-4	36*	2
Cc1nnc(Oc2ccccc2F)c2ccccc12	0	-4	1	12	-2	0
COC(=O)c1ccc(C)c(NC(=O)COC(=O)C2CC3CCCC(C2)C3=O)c1 (centres undefined)	-2	-3	1	.	5	3
Cc1ccc(Cl)cc1NC1=C/C(=N\S(=O)(=O)c2cccs2)c2ccccc2C1=O	60*	-4	1	14	6	-1
Cc1cc(C)nc(SCC(=O)NN=C2CCCC2)n1	0	-2	3	11	8	2
Cc1cc(NC(=O)c2cc(S(=O)(=O)N3CCCCC3)ccc2C)n(-c2ccccn2)n1	0	0	-4	3	0	3
COc1ccc(NC(=S)Nc2ccc3nsnc3c2)cc1	99*	-4	-10	54	6	-20
Cc1ccnc(N/C=C(/NC(=O)c2ccccc2)C(=O)N/N=C\c2ccc(F)cc2)n1	20*	-2	-3	-50	4	1
CCS(=O)(=O)NCC(c1cccnc1)N1CCN(c2ccc(F)cc2)CC1 (centres undefined)	0	-1	-1	22	2	-2
Cc1cc2nc(C)n(CCCN)c2cc1C	0	3	1	60*	-9	4
Cc1cccc(NC2=C/C(=N/S(=O)(=O)c3cccs3)c3ccccc3C2=O)c1	54*	-3	1	-23	7	0
Cc1ccc(C(=O)CCS(=O)(=O)c2ccc(F)cc2)cc1	30*	0	-2	38	7	5
CC(C)Nc1nc(NC(C)C)nc(N(C)n2cnnc2)n1	-2	-1	-12	94*	-9	-6
Cc1c(Cl)ccc2sc(NC(=O)C3CC3)nc12	-1	2	0	20	0	-3
CCC(C)Sc1ccc([C@H]2N[C@@](C)(C(=O)OC)[C@H]3C(=O)N(C)C(=O)[C@@H]23)cc1OC (some centres undefined)	1	2	1	.	-1	-4
COC(=O)c1ccc(CSc2nc3ccc(Cl)cc3[nH]2)o1	3	.	-6	35	.	.
N/C(CSc1ccc(Cl)cc1)=N\S(=O)(=O)c1ccc(Cl)cc1	2	-1	-5	16	29*	13
O=C(Nc1nnc(SCc2ccccc2)s1)C1=COCCO1	4	4	2	.	24*	0
CC(C)CC1OC(C)Cc2[nH][nH]c(=O)c21 (centres undefined)	.	2	.	.	7	.
N#Cc1ccc(-c2ccc(F)cc2)nc1SCC(=O)Nc1sc2c(c1C#N)CCC2	-2	6	26*	31	-20	16
CCOC(=O)C1CCN(C(=O)CC2(CC(=O)O)CCCC2)CC1	-2	-4	-6	4	2	2
CC(=O)Oc1ccccc1/C=C/c1nc2ccccc2c(=O)o1	-19	4	0	.	-17	26
O=C(N/N=C/C=C/c1ccccc1)c1cccc(Br)c1	18*	0	1	29	-15	-6
